# This is part of a sample that, as a whole, favours compounds with a hit. Of some 83,000 tested, about 20% had one in any assay.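 Single-dose data. Exposure time 48 hours. Values below 10 considered active.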 A number with no mark means an inactive call. The source made the active and inactive calls.
# How the values were obtained:
# Test in all cases: NCI-60 one-dose screen, 48 h (100 = growth as untreated, 0 = no growth, -100 = all killed)
# Settings in all cases: 10 µM unless noted
# [1] = test system: EKVX NSCLC
# [2] = test system: SN12C renal
# [3] = test system: UO-31 renal
# [4] = test system: TK-10 renal
# [5] = test system: ACHN renal
# [6] = test system: CAKI-1 renal
# [7] = test system: A498 renal
# [8] = test system: CCRF-CEM leukemia
# [9] = test system: MOLT-4 leukemia
# [10] = test system: SR leukemia
SMILES,growth [1],growth [2],growth [3],growth [4],growth [5],growth [6],growth [7],growth [8],growth [9],growth [10]
O=C(O)c1cn(C2CC2)c2cc(N3CCN(C(=O)C[n+]4ccccc4)CC3)c(F)cc2c1=O,94.4%,97.5%,88.1%,99.3%,103%,94.3%,87.6%,97.4%,104%,107%
COc1ccc(CCN2C(=O)/C(=C/c3ccc(C4Oc5ccccc5C5CC(c6cccc(OC)c6)=NN54)cc3)SC2=S)cc1 (stereo not given),94.4%,101%,82%,103%,98.3%,95.7%,106%,98.8%,104%,115%
CNCCNc1nc2ccccc2c2c(=O)c3cc(OC)ccc3sc12,59.2%,66.3%,41.1%,-15.1% (active),35.4%,48%,45.7%,2.47% (active),-28.8% (active),5.19% (active)
COc1cccc(/C(C#N)=C/c2nc3c(N4CCOCC4)nc(Cl)nc3n2C)c1,-77.3% (active),12.8%,-95.9% (active),-65.6% (active),-98% (active),-92.1% (active),-2.48% (active),2.67% (active),-19.4% (active),5.6% (active)
Cn1c2c(c(=O)[nH]c1=O)NC1=C(C(=O)c3ccccc31)C1(C=C(O)c3ccccc31)N2 (stereo not given),95.7%,108%,77.6%,134%,89.7%,86%,143%,107%,121%,47.6%
O=c1c2cccc(F)c2sc2c(N3CCNCC3)nc3ccccc3c12,48.2%,46.5%,23%,53%,16%,39.4%,48.5%,13.2%,-18.8% (active),3.21% (active)
O=C(/C=C/c1ccc(F)cc1)c1ccc(Nc2nc(NCCO)nc(Nc3ccc(Cl)cc3)n2)cc1,67.7%,94%,70.7%,93.4%,70.8%,73.6%,70.4%,60.5%,57.9%,25.8%
COC(=O)C1=Nc2ccc(F)cc2/C1=C/c1sc(=S)[nH]c1O,36.8%,27.3%,14.7%,56%,25.1%,20%,25.7%,11.9%,13.7%,22.3%
Cc1nc(Nc2cn[nH]c2C(=O)Nc2ccc(CN3CCN(C)CC3)cc2)c2ccsc2n1,106%,75.4%,59.6%,114%,92.8%,61.5%,66.7%,40.5%,45.8%,5.46% (active)
Cc1c(-c2noc(-c3ccc([N+](=O)[O-])cc3)n2)no[n+]1[O-],65.2%,98.3%,78.4%,153%,89.2%,83.8%,117%,101%,101%,103%
COc1ccc2oc(=O)cc(Cn3cc(Cn4cnc5c4c(=O)n(C)c(=O)n5C)nn3)c2c1,103%,95.9%,83.3%,100%,98.7%,95.3%,103%,106%,103%,106%
O=C1/C(=C/c2ccc(O)cc2)COc2ccc(O)c(O)c21,71.5%,-4.74% (active),-88.5% (active),54.1%,-16.2% (active),6.4% (active),98.4%,9.61% (active),4.43% (active),12.7%
CCN1C(=O)N(CC)C2Nn3c(s/c(=C4\C(=O)N(C(C)C)c5ccccc54)c3=O)=NC21 (stereo not given),29.9%,47.7%,55.8%,86.6%,43.1%,45.9%,37.4%,19.3%,19.6%,21.2%

# Reference: PubChem BioAssay (NCI)
